Out of some 310,000 compounds screened, about 2,600 (0.84%) were called active.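 Rule for the calls: active = B-score over 3 SD under the library average, and starting fluorescence ratio not unusually high; inactive = the rest.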 What follows is part of a selection rich in actives, with near analogues and random picks from the rest.
The compounds below were run against High affinity choline transporter 1 (Homo sapiens) (UniProt Q9GZV3) (assay: inhibits the human high affinity choline transporter (AID 488975;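 for B-score: choline stimulus applied at its EC90 after an EC20 pre-addition; B-score computed on integrated fluorescence ratio after choline addition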)). Details: CHT-expressing cells, membrane potential dye, choline response, at 10 µM; stronger effect = lower value.
High affinity choline transporter 1 (Homo sapiens), sequence (Q9GZV3 whole entry, looked up): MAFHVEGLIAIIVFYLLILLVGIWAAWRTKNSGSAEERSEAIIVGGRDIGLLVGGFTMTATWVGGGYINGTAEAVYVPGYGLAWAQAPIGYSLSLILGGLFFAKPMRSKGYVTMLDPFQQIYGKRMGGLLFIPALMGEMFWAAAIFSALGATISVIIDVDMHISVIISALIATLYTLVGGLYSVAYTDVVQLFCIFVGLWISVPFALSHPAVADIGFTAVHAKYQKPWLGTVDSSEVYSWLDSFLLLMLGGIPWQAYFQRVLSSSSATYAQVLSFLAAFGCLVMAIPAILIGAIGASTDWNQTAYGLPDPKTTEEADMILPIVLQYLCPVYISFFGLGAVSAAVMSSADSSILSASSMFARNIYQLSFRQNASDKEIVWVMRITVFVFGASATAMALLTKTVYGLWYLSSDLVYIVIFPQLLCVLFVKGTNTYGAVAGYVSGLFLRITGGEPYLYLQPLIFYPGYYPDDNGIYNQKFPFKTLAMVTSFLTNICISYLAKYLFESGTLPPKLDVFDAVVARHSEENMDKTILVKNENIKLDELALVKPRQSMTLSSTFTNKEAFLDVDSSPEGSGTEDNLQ

Row | Compound | B-score
1 | COc1cc(OC)cc(C(=O)Nc2ccc(S(=O)(=O)Nc3cc(C)on3)cc2)c1 | inactive
2 | Cc1ccccc1-n1c(C)cc(/C=C2\NC(=O)NC2=O)c1C | -8.08 (active)
3 | N=c1n(Cc2ccc(Cl)cc2)c2ccccc2n1CC(O)c1ccco1 (configuration not stated) | -5.25 (active)
4 | Cc1ccc(S(=O)(=O)N2CCN(C(=O)Cc3sc(C)nc3-c3ccc(F)cc3)CC2)c(C)c1 | inactive
5 | COc1cnn(-c2ccc([N+](=O)[O-])cc2)c(=O)c1Cl | inactive
6 | CCOc1ccc(CCNC(=O)COC(=O)c2c(OC)cccc2OC)cc1OCC | inactive
7 | CCCCCCSc1ccc([C@@H]2[C@@H]3C(=O)N(CC)C(=O)[C@@H]3[C@]3(C(=O)OC)CCCCN23)cc1OC | inactive
8 | CCS(=O)(=O)C1=NSC2=NC(=O)/C(=C\c3cc(C)n(-c4cccc(OC)c4)c3C)C(=N)N21 | inactive
9 | CS(=O)(=O)N1CCC(C(=O)N2CCN(c3ccccc3)CC2)CC1 | inactive
10 | O=C(CCCn1c(SCC(=O)c2ccccc2)nc2ccccc2c1=O)NCC1CCCO1 (configuration not stated) | inactive
11 | COc1ccccc1/C=N/Nc1nc(C)c(C(C)=O)s1 | inactive
12 | C/C(=N\OCC(=O)O)c1ccc(Cl)cc1 | inactive
13 | CCN(CC)c1ccc(NC(=O)c2ccc(=O)[nH]c2)cc1S(=O)(=O)Nc1ccc(OC)cc1 | inactive
14 | Nc1c(-c2ccccc2)nnn1Cc1ccccc1 | inactive
15 | COc1ccc(NC(=O)CN(C)C(=O)Cc2coc3cc(C)c(C)cc23)cc1 | inactive
16 | CN(c1cccc(NC(=O)c2ccc(CN3CCc4ccccc4C3)cc2)c1)S(C)(=O)=O | inactive
17 | Cc1ccc2c(C)c(C(=O)N3CCN(c4ccncc4)CC3)oc2c1C | inactive
18 | COc1ccc2sc(N(CCCN(C)C)C(=O)c3ccc(S(=O)(=O)N(C)C4CCCCC4)cc3)nc2c1 | inactive
19 | Cn1nnc(NC(=O)CSc2ncn[nH]2)n1 | inactive
20 | O=C(NCCN1CCOCC1)c1ccc(/C=C2\Sc3ccccc3N(Cc3ccc(F)cc3)C2=O)cc1 | inactive
21 | CC1(C)CC(=O)c2sc(N)nc2C1 | inactive
22 | CN(C(=O)CN1C(=O)/C(=C/c2ccc(Cl)cc2)SC1=S)C1CCS(=O)(=O)C1 (configuration not stated) | inactive
23 | O=C(Nc1ccc(F)c(Cl)c1)C1CCN(S(=O)(=O)c2cccnc2)CC1 | -5.54 (active)
24 | COCCNc1nc(-n2nc(C)cc2C)nc2sc3c(c12)CCCC3 | -4.98 (active)
25 | COC(=O)c1ccccc1NC(=O)CSc1nc2c(c(=O)[nH]1)CCC2 | inactive
26 | CCS(=O)(=O)C1=NSC2=NC(=O)/C(=C\c3ccc(OS(=O)(=O)c4ccccc4)cc3)C(=N)N21 | -7.46 (active)

Row | Compound | B-score
27 | CCN(CC)c1ccc(/C=N/Nc2nc(C)cc(C)n2)c(O)c1 | inactive
28 | COc1ccccc1NC(=O)C(C)OC(=O)c1ccc(-n2cnnn2)cc1 (configuration not stated) | inactive
29 | O=C1N[C@@H](Cc2ccccc2)C(=O)N2[C@H]1C[C@]1(Br)c3ccccc3N(S(=O)(=O)c3ccccc3)[C@H]21 | inactive
30 | O=C(Cc1ccc(Br)cc1)NCCc1ccccc1 | inactive
31 | O=C(CN1C(=O)CSc2ncccc21)N1CCOCC1 | inactive
32 | CCC(C)Sc1nnc(-c2c[nH]c3ccccc23)n1CCOC (configuration not stated) | inactive
33 | C=CCNc1cnn(-c2ccc(C)cc2)c(=O)c1Cl | inactive
34 | Cc1ccc(NS(=O)(=O)c2ccc(F)cc2)nc1 | inactive
35 | CC1CCCC(NC(=O)c2cccc(N3CCCC3=O)c2)C1C (configuration not stated) | -5.25 (active)
36 | OCCCNc1nc(-c2ccccc2)c2cc(Cl)ccc2n1 | inactive
37 | CCCCN(C(=O)CSCC(=O)Nc1ccc(OC)cc1)c1c(N)n(CCC)c(=O)[nH]c1=O | inactive
38 | Cc1ccc(C(=O)NNC(=O)c2ccncc2)cc1S(=O)(=O)N1CCCCC1 | inactive
39 | COc1ccc(NS(=O)(=O)c2ccc(C)c(C(=O)N(C)Cc3ccc(OC)cc3OC)c2)cc1 | inactive
40 | O=C1[C@H]2[C@@H](c3ccc(Cl)cc3)N3C(=O)N(c4cccc(F)c4)C(=O)[C@@]3(Cc3ccccc3)[C@H]2C(=O)N1C1CCCCC1 | inactive
41 | CCCCCN(C(=O)CCC(=O)OCC(=O)NC1CCC(C)CC1)c1c(N)n(CCCC)c(=O)[nH]c1=O (configuration not stated) | inactive
42 | COc1ccc(CCNc2cc(N3CCN(C(=O)c4ccccc4OC)CC3)ccc2[N+](=O)[O-])cc1OC | inactive
43 | CCOC(=O)N1CCN(C(=O)c2ccc(S(=O)(=O)Nc3cccc(C(F)(F)F)c3)cc2)CC1 | inactive
44 | O=C(Nc1cccc2cccnc12)c1cccc(Cl)c1 | inactive
45 | O=C(CCCN1C(=O)CSc2ncccc21)N1CCN(c2cccc(C(F)(F)F)c2)CC1 | -9.61 (active)
46 | S=C(Nc1cccc(Cl)c1)Nc1ccc2c(c1)OCCO2 | inactive
47 | OC1CN=C2Sc3ccccc3N2C1 (configuration not stated) | -5.4 (active)
48 | Nc1cc(N2CCCCCC2)c2nonc2c1[N+](=O)[O-] | -7.12 (active)
49 | CCOc1cc(N2CCOCC2)c(OCC)cc1NC(=O)COc1cccc(Cl)c1 | inactive
50 | Cc1ccccc1Nc1c([N+](=O)[O-])ccc2nonc12 | inactive
51 | O=C(NCc1cccs1)C1CCN(S(=O)(=O)c2ccc(Cl)cc2)CC1 | inactive
52 | CCOC(=O)N1CCN(C(=O)c2ccccc2SCC(=O)NCC2CCCCC2)CC1 | inactive

Row | Compound | B-score
53 | C=C(C)CNC(=O)c1ccc(OC2CCN(C(=O)COC)CC2)cc1 | inactive
54 | CC(=O)C1C(c2ccc(Cl)cc2)NC(=O)NC1(O)C(F)(F)F (configuration not stated) | inactive
55 | O=C(NCCc1ccco1)C(=O)NCCC1CCCCN1S(=O)(=O)c1ccccc1 (configuration not stated) | inactive
56 | O=C(Cn1nc(C(F)(F)F)c2c1CCC2)NCc1ccc(F)cc1 | -6.14 (active)
57 | CCC1Nc2ncnc(N3CCN(c4ccccc4)CC3)c2N(Cc2ccc(Cl)cc2)C1=O (configuration not stated) | inactive
58 | C/C(=N\NC(=O)c1cccc(N2CCCC2=O)c1)c1ccc(N)cc1 | inactive
59 | O=C(C1CCN(S(=O)(=O)c2ccc(Br)s2)CC1)N1CCN(c2ccccc2)CC1 | -8.2 (active)
60 | CCOCCn1[nH]c2ccccc2c1=O | inactive
61 | CC(C)(C)c1ccc(C(=O)CSc2ncn[nH]2)cc1 | -5 (active)
62 | O=C(CCNC(=O)c1ccc(Br)cc1)Nc1cccc(S(=O)(=O)N2CCCCC2)c1 | inactive
63 | O=C(NCc1ccco1)C(=O)c1cn(CC(=O)N2CCCCCC2)c2ccccc12 | inactive
64 | Cc1cc(NC(=O)C(C)SCC(=O)Nc2ccccc2N2CCCCC2)no1 (configuration not stated) | inactive
65 | COc1ccc(Cc2nnc(SCC(=O)Nc3ccc(C)c(Cl)c3)[nH]c2=O)cc1 | inactive
66 | CCN(CC(=O)NCc1ccc(Cl)cc1)C(=O)CSc1ccccc1 | -5.83 (active)
67 | O=C(CCN1CCN(C/C=C/c2ccccc2)CC1)Nc1cccc(F)c1 | inactive
68 | COc1cc(C(=O)N(C)Cc2cccc(OC)c2OC)ccc1OCC(=O)Nc1cccc(C(F)(F)F)c1 | inactive
69 | CC(C)c1ccc(S(=O)(=O)N2CCN(C(=O)CN3C(=O)NC(C)(c4ccccc4)C3=O)CC2)cc1 (configuration not stated) | inactive
70 | CC(=O)NCC(O)c1ccc([N+](=O)[O-])cc1 (configuration not stated) | inactive
71 | O=C(Cn1ncc2c3ccccc3n(Cc3ccccc3)c2c1=O)NCc1ccccn1 | inactive
72 | O=S(=O)(Cc1cc(Sc2ccccc2)nc(-c2ccccc2)n1)c1ccccc1 | inactive
73 | COc1ccc(-c2ccc3nnc(SCC(=O)Nc4ccc(NC(C)=O)cc4)n3n2)cc1 | inactive
74 | COCCCNC(=O)CN1C(=O)CSc2ccc(S(=O)(=O)N3CCOCC3)cc21 | inactive
75 | O=C(/C=C/c1cn(-c2ccccc2)nc1-c1ccc2c(c1)OCCO2)NCCCN1CCOCC1 | -5.76 (active)
76 | OCc1ccc(-c2ccccc2)c(-c2ccccc2)c1 | inactive
77 | CCOC(=O)/C(C#N)=C/c1ccc(N2CCCCC2)cc1 | inactive
78 | COc1ccc(/C=C2\SC(=O)N(CCC(=O)NCCCn3ccnc3)C2=O)cc1 | inactive

Row | Compound | B-score
79 | O=[N+]([O-])c1ccc(O)c(/C=N/Nc2ccccc2[N+](=O)[O-])c1 | inactive
80 | Cc1cc(C)c(S(=O)(=O)N2CCCC2CNC(=O)c2ccc3c(c2)OCO3)c(C)c1 (configuration not stated) | inactive
81 | COc1ccccc1N(C)S(=O)(=O)c1ccc(Cl)c(C(=O)Nc2ccncc2)c1 | inactive
82 | CN(C)c1ccc(CNC(=O)CN2C(=O)COc3ccc(S(=O)(=O)N4CCCC4)cc32)cc1 | inactive
83 | COc1ccc(C(=O)C2CCCN(C(=O)c3ccc(OC)o3)C2)c(C)c1 (configuration not stated) | inactive
84 | Nc1nonc1-n1nnc(C(=O)N/N=C/c2ccccc2O)c1CN1CCCC1 | inactive
85 | CCc1cc2c(NC3CCCC3)ncnc2s1 | inactive
86 | COc1ccc(C(CNC(=O)c2cccc(NS(=O)(=O)c3ccc(C)c(F)c3)c2)N2CCCC2)cc1 (configuration not stated) | -5.37 (active)
87 | COc1ccc(S(=O)(=O)N2CCOC23CCN(S(=O)(=O)c2ccc([N+](=O)[O-])cc2)CC3)cc1 | inactive
88 | COC(=O)c1cc2occc2n1Cc1nc(-c2ccccc2C)oc1C | inactive
89 | CCOC(=O)N1CCN(C(=O)CN(c2ccc(C)c(C)c2)S(=O)(=O)c2ccccc2)CC1 | inactive
90 | COc1ccc(Cl)cc1NC(=O)CN(C)C(=O)c1cc(-c2cccs2)nn1-c1ccccc1 | inactive
91 | CC1CCN(C(=O)CN(c2ccc(Oc3ccccc3)cc2)S(C)(=O)=O)CC1 | -5.53 (active)
92 | CCN(CC)CCC(c1ccc2c(c1)OCO2)c1c(OC)cc(OC)c2c(-c3ccccc3)cc(=O)oc12 (configuration not stated) | -6.84 (active)
93 | COc1ccc(C(=O)NCC(c2ccco2)N2CCc3ccccc32)cc1OC (configuration not stated) | inactive
94 | CN(C)C1=NC[C@H](Cc2ccccc2)N1CCc1ccc(F)cc1 | inactive
95 | CCCn1c(=S)[nH]c2ccc(C(F)(F)F)cc21 | inactive
96 | Cc1ccc(S(=O)(=O)NC(C)C(=O)NCc2ccc(Cl)cc2)cc1 (configuration not stated) | inactive
97 | C/C(=N\NC(N)=S)c1cccnc1 | -9.98 (active)
98 | Cc1cc(NS(=O)(=O)c2ccc(NC(=O)c3cccc(OC(F)F)c3)cc2)nc(C)n1 | inactive
99 | Cc1ccc(S(=O)(=O)/N=C(/NC(=S)Nc2c(C)n(C)n(-c3ccccc3)c2=O)c2ccccc2)cc1 | -6.35 (active)
100 | O=S(=O)(O)Oc1c[nH]c2ccccc12 | inactive
101 | O=S(=O)(c1cccc(-c2nnc(SC(F)F)n2-c2ccccc2)c1)N1CCCCC1 | -6.54 (active)
102 | CN(CC(=O)NCc1cccnc1)S(=O)(=O)c1cc(Cl)ccc1Cl | inactive

Source: PubChem BioAssay AID488975 (Johns Hopkins Ion Channel Center, 2010)
